# ± gives the standard deviation.
# T1: HaloTag-ATRX ADD domain (163-292)
# T1 chain: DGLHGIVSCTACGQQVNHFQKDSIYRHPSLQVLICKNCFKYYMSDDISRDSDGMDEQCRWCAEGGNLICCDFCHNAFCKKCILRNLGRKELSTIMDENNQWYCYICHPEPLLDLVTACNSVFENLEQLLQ
# How the values were obtained:
# Experiment in all cases: peptide microarray binding signal (635 nm), min-max normalized on array (fraction of array maximum); higher = stronger binding
# Conditions in all cases: peptide region: H3 112-124
# [1] = target: T1, HaloTag-ATRX ADD domain (163-292)
# Procedure, shortened: (§1)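 Within each library, mean intensities of triplicate spots were min-max scaled to give the binding signal. The spots were histone 13-mer peptide–cellulose conjugates on nitrocellulose with a Cy3 tracer, blocked overnight at 4°C. They were then probed for 1 h at 4°C using biotin-labelled HaloTag reader fusions (10 nM to 1 μM) with streptavidin-Alexa Fluor 647 or rabbit histone antibodies (1:10,000 to 1:2,000) with anti-rabbit Alexa 647, and scanned at 635 nm for signal and 532 nm for misprints on an Axon GenePix 4000B.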
# [2] = target: HaloTag-ING2 PHD (mouse Ing2 200-280)
# Procedure, shortened: as §1
# [3] = target: anti-H3K4me3 antibody ab8580
# Procedure, shortened: as §1
# [4] = target: anti-H3K9me3 antibody ab8898
# Procedure, shortened: as §1
# [5] = peptide modifications: H3K115me2, binder concentration: 1:2,000 dilution
# [6] = peptide modifications: H3K115me2, binder concentration: 1:10,000 dilution
# [7] = peptide modifications: H3K115me2 H3R116cit, binder concentration: 1:2,000 dilution
# [8] = peptide modifications: H3K115me2 H3R116cit, binder concentration: 1:10,000 dilution
# [9] = peptide modifications: H3K115me2 H3K122me1, binder concentration: 1:2,000 dilution
# [10] = peptide modifications: H3K115me2 H3K122me1, binder concentration: 1:10,000 dilution
# [11] = peptide modifications: H3K115me2 H3K122ac, binder concentration: 1:2,000 dilution
# [12] = peptide modifications: H3K115me2 H3K122ac, binder concentration: 1:10,000 dilution
# [13] = peptide modifications: H3K115me1 H3R116me2s, binder concentration: 1:2,000 dilution
# [14] = peptide modifications: H3K115me1 H3R116me2s, binder concentration: 1:10,000 dilution
# [15] = peptide modifications: H3K115me1 H3R116me2a, binder concentration: 1:2,000 dilution
# [16] = peptide modifications: H3K115me1 H3R116me2a, binder concentration: 1:10,000 dilution
# [17] = peptide modifications: H3K115me2 H3K122me3, binder concentration: 1:2,000 dilution
# [18] = peptide modifications: H3K115me2 H3K122me3, binder concentration: 1:10,000 dilution
# [19] = peptide modifications: H3K115me2 H3R116me2a, binder concentration: 1:2,000 dilution
# [20] = peptide modifications: H3K115me2 H3R116me2a, binder concentration: 1:10,000 dilution
# [21] = peptide modifications: H3K115me2 H3K122me2, binder concentration: 1:2,000 dilution
# [22] = peptide modifications: H3K115me2 H3K122me2, binder concentration: 1:10,000 dilution
# [23] = peptide modifications: H3K115me2 H3R116me1, binder concentration: 1:2,000 dilution
# [24] = peptide modifications: H3K115me2 H3R116me1, binder concentration: 1:10,000 dilution
binder,measurement,setting,value
IHAKRVTIMPKDI [H3 112-124 I H A Kme2 R V T I M P K D I],peptide microarray binding signal,"[1]; peptide modifications: H3K115me2, binder concentration: 50 nM",0.0058 ± 7e-05
same,peptide microarray binding signal,"[1]; peptide modifications: H3K115me2, binder concentration: 500 nM",0.012 ± 0.0003
same,peptide microarray binding signal,"[2]; peptide modifications: H3K115me2, binder concentration: 10 nM",0.0144 ± 0.00078
same,peptide microarray binding signal,"[2]; peptide modifications: H3K115me2, binder concentration: 100 nM",0.0293 ± 0.0017
same,peptide microarray binding signal,[3]; [5],0.00506 ± 0.00089
same,peptide microarray binding signal,[3]; [6],0.00588 ± 0.00054
same,peptide microarray binding signal,[4]; [5],0.00495 ± 0.00045
same,peptide microarray binding signal,[4]; [6],0.00479 ± 0.00031
IHAKRVTIMPKDI [H3 112-124 I H A Kme2 Rcit V T I M P K D I],peptide microarray binding signal,"[1]; peptide modifications: H3K115me2 H3R116cit, binder concentration: 50 nM",0.00386 ± 8.5e-05
same,peptide microarray binding signal,"[1]; peptide modifications: H3K115me2 H3R116cit, binder concentration: 500 nM",0.008 ± 0.00037
same,peptide microarray binding signal,"[2]; peptide modifications: H3K115me2 H3R116cit, binder concentration: 10 nM",0.0196 ± 0.00092
same,peptide microarray binding signal,"[2]; peptide modifications: H3K115me2 H3R116cit, binder concentration: 100 nM",0.0271 ± 0.0013
same,peptide microarray binding signal,[3]; [7],0.00257 ± 8.7e-05
same,peptide microarray binding signal,[3]; [8],0.00211 ± 6.7e-05
same,peptide microarray binding signal,[4]; [7],0.00118 ± 5.6e-05
same,peptide microarray binding signal,[4]; [8],0.00133 ± 4e-05
IHAKRVTIMPKDI [H3 112-124 I H A Kme2 R V T I M P Kme D I],peptide microarray binding signal,"[1]; peptide modifications: H3K115me2 H3K122me1, binder concentration: 50 nM",0.00398 ± 8.3e-05
same,peptide microarray binding signal,"[1]; peptide modifications: H3K115me2 H3K122me1, binder concentration: 500 nM",0.00852 ± 0.00012
same,peptide microarray binding signal,"[2]; peptide modifications: H3K115me2 H3K122me1, binder concentration: 10 nM",0.0224 ± 0.00092
same,peptide microarray binding signal,"[2]; peptide modifications: H3K115me2 H3K122me1, binder concentration: 100 nM",0.0286 ± 0.0023
same,peptide microarray binding signal,[3]; [9],0.0024 ± 0.00012
same,peptide microarray binding signal,[3]; [10],0.002853 ± 2.4e-05
same,peptide microarray binding signal,[4]; [9],0.0016 ± 2.9e-05
same,peptide microarray binding signal,[4]; [10],0.001441 ± 1.4e-05
IHAKRVTIMPKDI [H3 112-124 I H A Kme2 R V T I M P Kac D I],peptide microarray binding signal,"[1]; peptide modifications: H3K115me2 H3K122ac, binder concentration: 50 nM",0.00357 ± 5.2e-05
same,peptide microarray binding signal,"[1]; peptide modifications: H3K115me2 H3K122ac, binder concentration: 500 nM",0.006 ± 0.00044
same,peptide microarray binding signal,"[2]; peptide modifications: H3K115me2 H3K122ac, binder concentration: 10 nM",0.0178 ± 0.0029
same,peptide microarray binding signal,"[2]; peptide modifications: H3K115me2 H3K122ac, binder concentration: 100 nM",0.0235 ± 0.0049
same,peptide microarray binding signal,[3]; [11],0.00145 ± 0.00019
same,peptide microarray binding signal,[3]; [12],0.00188 ± 0.00012
same,peptide microarray binding signal,[4]; [11],0.00186 ± 0.00037
same,peptide microarray binding signal,[4]; [12],0.00277 ± 0.00067
IHAKRVTIMPKDI [H3 112-124 I H A Kme Rme2s V T I M P K D I],peptide microarray binding signal,"[1]; peptide modifications: H3K115me1 H3R116me2s, binder concentration: 50 nM",0.00257 ± 2.3e-05
same,peptide microarray binding signal,"[1]; peptide modifications: H3K115me1 H3R116me2s, binder concentration: 500 nM",0.00552 ± 0.00018
same,peptide microarray binding signal,"[2]; peptide modifications: H3K115me1 H3R116me2s, binder concentration: 10 nM",0.004 ± 0.00015
same,peptide microarray binding signal,"[2]; peptide modifications: H3K115me1 H3R116me2s, binder concentration: 100 nM",0.00716 ± 0.00083
same,peptide microarray binding signal,[3]; [13],0.000906 ± 2.8e-05
same,peptide microarray binding signal,[3]; [14],0.00137 ± 1.3e-05
same,peptide microarray binding signal,[4]; [13],0.00156 ± 0.00014
same,peptide microarray binding signal,[4]; [14],0.00127 ± 1.3e-05
IHAKRVTIMPKDI [H3 112-124 I H A Kme Rme2a V T I M P K D I],peptide microarray binding signal,"[1]; peptide modifications: H3K115me1 H3R116me2a, binder concentration: 50 nM",0.005172 ± 3.7e-05
same,peptide microarray binding signal,"[1]; peptide modifications: H3K115me1 H3R116me2a, binder concentration: 500 nM",0.0151 ± 0.00091
same,peptide microarray binding signal,"[2]; peptide modifications: H3K115me1 H3R116me2a, binder concentration: 10 nM",0.0102 ± 0.00057
same,peptide microarray binding signal,"[2]; peptide modifications: H3K115me1 H3R116me2a, binder concentration: 100 nM",0.0244 ± 0.0083
same,peptide microarray binding signal,[3]; [15],0.00434 ± 0.00096
same,peptide microarray binding signal,[3]; [16],0.00297 ± 8.7e-05
same,peptide microarray binding signal,[4]; [15],0.0064 ± 0.00053
same,peptide microarray binding signal,[4]; [16],0.00317 ± 0.00013
IHAKRVTIMPKDI [H3 112-124 I H A Kme2 R V T I M P Kme3 D I],peptide microarray binding signal,"[1]; peptide modifications: H3K115me2 H3K122me3, binder concentration: 50 nM",0.00401 ± 7.2e-05
same,peptide microarray binding signal,"[1]; peptide modifications: H3K115me2 H3K122me3, binder concentration: 500 nM",0.0105 ± 0.00042
same,peptide microarray binding signal,"[2]; peptide modifications: H3K115me2 H3K122me3, binder concentration: 10 nM",0.0258 ± 0.0013
same,peptide microarray binding signal,"[2]; peptide modifications: H3K115me2 H3K122me3, binder concentration: 100 nM",0.0359 ± 0.0052
same,peptide microarray binding signal,[3]; [17],0.00289 ± 0.00018
same,peptide microarray binding signal,[3]; [18],0.00274 ± 0.00017
same,peptide microarray binding signal,[4]; [17],0.0105 ± 0.0013
same,peptide microarray binding signal,[4]; [18],0.00536 ± 0.00056
IHAKRVTIMPKDI [H3 112-124 I H A Kme2 Rme2a V T I M P K D I],peptide microarray binding signal,"[1]; peptide modifications: H3K115me2 H3R116me2a, binder concentration: 50 nM",0.00392 ± 0.00012
same,peptide microarray binding signal,"[1]; peptide modifications: H3K115me2 H3R116me2a, binder concentration: 500 nM",0.0121 ± 0.00062
same,peptide microarray binding signal,"[2]; peptide modifications: H3K115me2 H3R116me2a, binder concentration: 10 nM",0.013 ± 0.0011
same,peptide microarray binding signal,"[2]; peptide modifications: H3K115me2 H3R116me2a, binder concentration: 100 nM",0.015 ± 0.0041
same,peptide microarray binding signal,[3]; [19],0.00655 ± 0.00081
same,peptide microarray binding signal,[3]; [20],0.00291 ± 6.6e-05
same,peptide microarray binding signal,[4]; [19],0.00612 ± 0.00057
same,peptide microarray binding signal,[4]; [20],0.00346 ± 0.00033
IHAKRVTIMPKDI [H3 112-124 I H A Kme2 R V T I M P Kme2 D I],peptide microarray binding signal,"[1]; peptide modifications: H3K115me2 H3K122me2, binder concentration: 50 nM",0.003981 ± 1.6e-05
same,peptide microarray binding signal,"[1]; peptide modifications: H3K115me2 H3K122me2, binder concentration: 500 nM",0.00729 ± 0.00043
same,peptide microarray binding signal,"[2]; peptide modifications: H3K115me2 H3K122me2, binder concentration: 10 nM",0.0277 ± 0.0045
same,peptide microarray binding signal,"[2]; peptide modifications: H3K115me2 H3K122me2, binder concentration: 100 nM",0.0324 ± 0.0023
same,peptide microarray binding signal,[3]; [21],0.00387 ± 0.0014
same,peptide microarray binding signal,[3]; [22],0.00382 ± 0.00021
same,peptide microarray binding signal,[4]; [21],0.0021 ± 6.7e-05
same,peptide microarray binding signal,[4]; [22],0.002076 ± 1.9e-05
IHAKRVTIMPKDI [H3 112-124 I H A Kme2 Rme V T I M P K D I],peptide microarray binding signal,"[1]; peptide modifications: H3K115me2 H3R116me1, binder concentration: 50 nM",0.00978 ± 0.00067
same,peptide microarray binding signal,"[1]; peptide modifications: H3K115me2 H3R116me1, binder concentration: 500 nM",0.0323 ± 0.001
same,peptide microarray binding signal,"[2]; peptide modifications: H3K115me2 H3R116me1, binder concentration: 10 nM",0.0352 ± 0.017
same,peptide microarray binding signal,"[2]; peptide modifications: H3K115me2 H3R116me1, binder concentration: 100 nM",0.0291 ± 0.0025
same,peptide microarray binding signal,[3]; [23],0.0244 ± 0.00081
same,peptide microarray binding signal,[3]; [24],0.0144 ± 0.0052
same,peptide microarray binding signal,[4]; [23],0.00761 ± 0.0024
same,peptide microarray binding signal,[4]; [24],0.0104 ± 0.00061
